# Results reported in PubChem BioAssay.
# Results filed as inconclusive are left out. Activity calls are given as the source filed them. No cut-off is given here; in the data, nearly all actives have IC50 up to about 30 µM.
# Assay: SU-DIPG-XXV glioma cell viability, MIPE5.0 library, qHTS (AID 1347068);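 for IC50: cells exposed to compound for 48 hours before viability readout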
Structure (SMILES),IC50,outcome
CCCCNc1ncc2c(-c3ccc(CN4CCN(C)CC4)cc3)cn(C3CCC(O)CC3)c2n1 (configuration not stated),3.32 µM (active),
CC(C)Nc1cc(-c2c[nH]c(C(=O)N[C@H](CO)c3cccc(Cl)c3)c2)c(Cl)cn1,14.8 µM (active),
CN1CCN(c2ccc3nc(-c4cc(C(C)(C)C)c(OCCCC(=O)NCCCN=[N+]=[N-])c(C(C)(C)C)c4)[nH]c3c2)CC1,9.34 µM (active),
C[C@@H]1COCCN1c1cc(=O)n2c(n1)N(Cc1cncc(Cl)c1)[C@H](C(F)(F)F)CC2,,inactive
CCc1cc(C(N)=O)ccc1-n1nc(C(C)C)c2c(-n3cnc(-c4cnn(C)c4)c3)ccnc21,3.32 µM (active),
CCOc1ccc(-n2c([C@@H](C)N(Cc3cccnc3)C(=O)Cc3ccc(F)c(C(F)(F)F)c3)nc3ncccc3c2=O)cc1,,inactive
CC(C)(C)C(=O)N1N=CC[C@H]1c1ccccc1,,inactive
O=C(COCC(=O)N1CCN(C(c2ccccc2)c2ccccc2)CC1)Nc1ccc(Cl)cc1C(=O)O,,inactive
COc1ccccc1C(=O)Nc1cc2c(cc1N1CCNC[C@H]1C)n(C)c(=O)n2C,,inactive
O=C(CCCc1ccc2cccnc2n1)NCc1cc(-c2ccc(F)c(C(F)(F)F)c2)no1,,inactive
CC(=O)Nc1cc(Oc2ccc3c(nc(Nc4ccc(F)cc4F)n3C)c2C)ccn1,1.05 µM (active),
COc1ccc(N(C)c2nc(C)nc3ccccc23)cc1,0.0166 µM (active),
